Source: PubChem BioAssay (NCATS)
Several values for one entry are separate records, joined by “and”; a condition that tells them apart may be missing. Identical values can stand only once. Inconclusive results are not listed. A number with no mark means an inactive call. Activity calls are given as the source filed them. Calls come from the whole dose curve; as a rule, active = well fitted inhibition curve with a large enough effect; inconclusive = small, poorly fitted or top-dose-only effect; inactive = flat fitted curve, though single readings scatter.

Test system: Zika virus NS2B-NS3 protease
Experiment: Primary screen GU AMC qHTS for Zika virus inhibitors (AID 1347154); note: nearly all actives have a fitted effect of over 70% in size;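 for activity change, negative = inhibition: 0% = no-inhibitor control and -100% = no-enzyme control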
Settings: Zika NS2B-NS3 unlinked protease, AMC fluorogenic substrate; series mostly up to 54.1 µM; activity change, negative = inhibition: at the top concentration
Procedure, shortened: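 Unlinked Zika NS2B hydrophilic domain–NS3 protease complex at 25 nM in 10 mM Tris-HCl pH 8.0, 0.01% Tween 20, with an AMC peptide substrate. Fluorescence change (340/450 nm) over 15 min at room temperature, normalized to controls, fitted to 4-parameter Hill.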
Potency is the fitted concentration of half-maximal effect.

Row | Structure (SMILES) | activity change, negative = inhibition [%] | Potency
1 | CCOP(=S)(OCC)Oc1cc(C)nc(C(C)C)n1 | -1.31 | 
2 | CNC(=O)N1N=C(c2ccc(N)cc2)c2cc3c(cc2CC1C)OCO3 (stereo not drawn) | 1.69 | 
3 | O=P1(NCCCl)OCCCN1CCCl (stereo not drawn) |  | inactive
4 | CC1NCCOC1c1ccccc1 (stereo not drawn) | 1.25 | 
5 | C[C@@H]1[C@@H](C(=O)C[C@H]2O[C@@H]3O[C@]4(C)CC[C@@H]5[C@H](C)CC[C@@H]([C@H]2C)[C@@]35OO4)O[C@@H]2O[C@]3(C)CC[C@H]4[C@H](C)CC[C@@H]1[C@@]24OO3 | 4.27 | 
6 | CN(C)CCc1ccc(O)cc1 |  | inactive
7 | CNC(=O)c1ccc(N2C(=S)N(c3ccc(C#N)c(C(F)(F)F)c3)C(=O)C23CCC3)cc1F | 3.46 | 
8 | CCCC(C)(COC(N)=O)COC(=O)NC(C)C (stereo not drawn) |  | inactive
9 | Oc1ccc(Cl)cc1Cc1ccccc1 | -15.4 | 
10 | C[C@@H]1[C@@H](CC(C[C@H]2O[C@@H]3O[C@]4(C)CC[C@@H]5[C@H](C)CC[C@@H]([C@H]2C)[C@@]35OO4)C[S+](=O)([O-])c2ccc(COC(=O)N(C)C)cc2)O[C@@H]2O[C@]3(C)CC[C@H]4[C@H](C)CC[C@@H]1[C@@]24OO3 (stereo partly drawn) | 4.33 | 
11 | NCCc1cc(O)c(O)cc1O |  | 4.55 µM (active) and 21.2 µM (active)
12 | C#CCN(C)[C@H](C)Cc1ccccc1 |  | inactive
13 | O=C(O)c1ccc2[nH]cc(CCCCN3CC=C(c4ccccc4)CC3)c2c1 |  | inactive
14 | CC(C)=CC1C(C(=O)OCc2cccc(Oc3ccccc3)c2)C1(C)C (stereo not drawn) | -10.3 | 
15 | c1ccc2c(c1)Nc1ccccc1S2 |  | inactive
16 | CCCC1CCCCN1 (stereo not drawn) | 3.59 | 
17 | OCCOc1ccccc1 | 0.226 | 

Row | Structure (SMILES) | activity change, negative = inhibition [%] | Potency
18 | CCOC(=O)C1(c2ccccc2)CCN(CCC(C#N)(c2ccccc2)c2ccccc2)CC1 | -4.49 | 
19 | COc1ccc2c(c1OC)CN1CCc3cc4c(cc3C1C2)OCO4 (stereo not drawn) |  | inactive
20 | CC(C)NCC(O)c1ccccc1Cl (stereo not drawn) | -3.79 | 
21 | O=C1CC[C@@]2(O)[C@H]3Cc4ccc(O)c5c4[C@@]2(CCN3CC2CC2)[C@H]1O5 |  | inactive
22 | O=[N+]([O-])c1cc([As](=O)(O)O)ccc1O | -1.67 | 
23 | CCC(COC(=O)c1cc(OC)c(OC)c(OC)c1)(c1ccccc1)N(C)C (stereo not drawn) | -6.15 | 
24 | CC[N+](CC)(CC)CC | -2.48 | 
25 | CCC(C(N)=O)N1CCCC1=O (stereo not drawn) |  | inactive
26 | CN1CCN(C(=O)O[C@H]2c3nccnc3C(=O)N2c2ccc(Cl)cn2)CC1 |  | inactive
27 | C#CCOC(C(=O)OCCN(C)C)(c1ccccc1)c1ccccc1 | 0.547 | 
28 | CN(C)[C@@H]1C(=O)C(C(N)=O)=C(O)[C@@]2(O)C(=O)C3=C(O)c4c(O)cccc4[C@@](C)(O)[C@H]3C[C@@H]12 | -16.5 | 
29 | C=C1C[C@@H]2[C@H](CC[C@]3(C)C(=O)CC[C@@H]23)[C@@]2(C)C=CC(=O)C=C12 | -2.51 | 
30 | CCN(CC)CCN1C(=O)CN=C(c2ccccc2F)c2cc(Cl)ccc21 | 5.57 | 
31 | CN1C(=S)CN=C(c2ccccc2)c2cc(Cl)ccc21 | 4.75 | 
32 | CC[N+]1(C)CCCC(OC(=O)C(O)(c2ccccc2)c2ccccc2)C1 (stereo not drawn) | 4.88 | 
33 | COc1ccc(Cc2nccc3cc(OC)c(OC)cc23)cc1OC |  | inactive
